Assay [1] is described as follows: qHTS assay to identify small molecule agonists of the hypoxia (HIF-1) signaling pathway - cell viability counter screen (AID 1224844; calls by dose curve; note: nearly all actives have a fitted effect of over 50% in size). The following applies: HRE-bla ME-180 viability, CellTiter-Glo luminescence, 17 h; series mostly up to 76.8 µM. In outline:
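Cytotoxicity measured by CellTiter-Glo ATP luminescence in the wells also read for beta-lactamase signal. Cells were HRE-bla ME-180 (2,000/well, 0.5% dialyzed FBS), exposed to compounds for 17 h at 37C.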
In general terms: qHTS replaces the single test concentration by a dilution series.

Assay [2] is described as follows: qHTS assay to identify small molecule agonists of H2AX (AID 1224845; active = well fitted activation curve with a large enough effect in the signal ratio in the repeat runs, not every such curve was filed as active; the % refers to the signal ratio). The note with it: CHO-K1 phospho-H2AX Ser139 HTRF, 3 h; series mostly up to 154 µM. An outline of the steps:
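Wild-type CHO-K1 cells plated overnight, then exposed 3 hr at 37C to compounds at 15 concentrations (0.76% DMSO). Lysed, then HTRF anti-pH2AX(S139)-cryptate/anti-H2AX-d2 detection after 24 hr at room temperature; emissions 665 and 620 nm.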

A short description of assay [3]: qHTS assay to identify small molecule agonists of the hypoxia (HIF-1) signaling pathway (AID 1224846; active = well fitted activation curve with a large enough effect in the signal ratio in the repeat runs, not every such curve was filed as active; the % refers to the signal ratio). The note with it: HRE-bla ME-180 cells, beta-lactamase ratio, 17 h; series mostly up to 76.8 µM. An outline of the steps:
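Compounds added to ME-180 cells carrying hypoxia-response-element beta-lactamase reporter (0.5% dialyzed FBS, 5 h preplating), 17 h at 37C; agonist activity detected by CCF4-AM B/G FRET read-out.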

Assay [4] is described as follows: qHTS assay to identify small molecule agonists of H2AX - cell viability counter screen (AID 1224847; calls by dose curve; note: nearly all actives have a fitted effect of over 30% in size; note: potency is the fitted concentration of half-maximal effect). The note with it: CHO-K1 viability, CellTiter-Glo luminescence, 3 h; series mostly up to 154 µM. In outline: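 Cytotoxicity counter screen in wild-type CHO-K1 cells: a 3 hr compound treatment at 37C across 15 concentrations, followed by CellTiter-Glo luminescence to gauge viable cells.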

Assay [5] is described as follows: qHTS assay to identify small molecule antagonists of the estrogen related receptor (ERR) signaling pathway from Tox21 library (AID 1224848). Note: nearly all actives have a fitted effect of over 50% in size. Note: potency is the fitted concentration of half-maximal effect. The following applies: ERR reporter cell line, luciferase antagonist mode, 18 h; series mostly up to 92.4 µM. In outline:
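Tox21 10K compounds in DMSO tested for ERR pathway antagonism in NTP's ERR cell line; 18 h, 37 C exposure; ONE-Glo luminescence.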

A short description of assay [6]: qHTS assay to identify small molecule agonists of the estrogen related receptor (ERR) signaling pathway from Tox21 library (AID 1224849; calls by dose curve; note: nearly all actives have a fitted effect of over 15% in size). The following applies: ERR reporter cell line, ONE-Glo luciferase, 18 h. An outline of the steps: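 Luminescent agonist read-out (One-Glo, 30-minute room-temperature incubation) following 18-hour compound treatment at 37 C of the ERR cell line, which had been plated 6 hours before dosing.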

Assay [7] is described as follows: qHTS RealTime-Glo MT Cell Viability Assay in HepG2 cells - 24 hour (AID 1224867). Note: nearly all actives have a fitted effect of over 50% in size. The following applies: RealTime-Glo luminescence; series mostly up to 76.8 µM. In outline: (§1)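 HepG2 cells were seeded at 600 cells/well together with NanoLuc luciferase and a cell-permeant prosubstrate, preincubated 5 h at 37 C/5% CO2, then pin-dosed with compounds in DMSO. Nonlytic luminescence from viable cells was read at each time point.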

A short description of assay [8]: qHTS RealTime-Glo MT Cell Viability Assay in HEK293 cells - 32 hour (AID 1224868). Note: nearly all actives have a fitted effect of over 50% in size. Note: potency is the fitted concentration of half-maximal effect. The following applies: RealTime-Glo luminescence; series mostly up to 76.8 µM. An outline of the steps:
(§2)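 HEK293 cells were seeded at 600 cells/well together with NanoLuc luciferase and cell-permeant prosubstrate, preincubated 5 h at 37 C/5% CO2, then given compound in DMSO by pintool. Luminescence from viable-cell prosubstrate reduction was read repeatedly over 40 h.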

Assay [9] is described as follows: A CellTox Green Cytotoxicity Assay to monitor cytotoxicity in HEK293 cells - 0 hour (AID 1224869). Note: nearly all actives have a fitted effect of over 50% in size. The following applies: CellTox Green fluorescence; series mostly up to 76.8 µM. An outline of the steps: (§3)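 Fluorescence from a DNA-binding dye excluded by viable cells was measured repeatedly in the same HEK293 wells (600 cells/well) during continuous compound exposure at 37 C. Each assay gives one read point: 0, 8, 16, 24, 32 or 40 h.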

Assay [10] is described as follows: qHTS RealTime-Glo MT Cell Viability Assay in HepG2 cells - 40 hour (AID 1224870). Note: nearly all actives have a fitted effect of over 50% in size. The note with it: RealTime-Glo luminescence; series mostly up to 76.8 µM. In outline:
(§4)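 HepG2 cells mixed with RealTime-Glo MT reagents (NanoLuc plus cell-permeant prosubstrate) were seeded at 600 cells/well, incubated 5 h at 37 C/5% CO2, then pinned with compounds in DMSO; nonlytic luminescence tracked viability during 40 h treatment.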

Assay [11] in a line: A CellTox Green Cytotoxicity Assay to monitor cytotoxicity in HEK293 cells - 40 hour (AID 1224871). Note: nearly all actives have a fitted effect of over 45% in size. The note with it: CellTox Green fluorescence; series mostly up to 76.8 µM. In outline:
as §3

The nature of assay [12]: qHTS RealTime-Glo MT Cell Viability Assay in HEK293 cells - 16 hour (AID 1224872). Note: nearly all actives have a fitted effect of over 50% in size. Note: potency is the fitted concentration of half-maximal effect. The note with it: RealTime-Glo luminescence; series mostly up to 76.8 µM. An outline of the steps: as §2
The nature of assay [13]: qHTS RealTime-Glo MT Cell Viability Assay in HepG2 cells - 8 hour (AID 1224873). Note: nearly all actives have a fitted effect of over 55% in size. The note with it: RealTime-Glo luminescence; series mostly up to 76.8 µM. In outline:
as §4

Assay [14] can be described thus: qHTS RealTime-Glo MT Cell Viability Assay in HEK293 cells - 40 hour (AID 1224874). Note: nearly all actives have a fitted effect of over 50% in size. Note: potency is the fitted concentration of half-maximal effect. The following applies: RealTime-Glo luminescence; max response: hits give low values. In outline: (§5)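 Luminescence, which tracks viable cell number through reduction of the prosubstrate to a NanoLuc substrate, was read over continuous 37 C culture. Cells (600/well) were premixed with reagent and rested 5 h before 23 nL of compound in DMSO was pinned.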

A short description of assay [15]: A CellTox Green Cytotoxicity Assay to monitor cytotoxicity in HEK293 cells - 24 hour (AID 1224875). Note: nearly all actives have a fitted effect of over 45% in size. The note with it: CellTox Green fluorescence; series mostly up to 76.8 µM. In outline:
as §3

Assay [16] in a line: A CellTox Green Cytotoxicity Assay to monitor cytotoxicity in HepG2 cells - 16 hour (AID 1224876). Note: nearly all actives have a fitted effect of over 45% in size. The note with it: CellTox Green fluorescence; series mostly up to 76.8 µM. In outline:
(§6)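 Real-time cytotoxicity: fluorescence of a cell-impermeant cyanine dye binding DNA of dead HepG2 cells, measured repeatedly (0–40 h) during compound exposure at 37 C. Cells seeded 600/well with reagent, dosed after 5 h.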

Assay [17] in a line: qHTS RealTime-Glo MT Cell Viability Assay in HepG2 cells - 32 hour (AID 1224877). Note: nearly all actives have a fitted effect of over 55% in size. The note with it: RealTime-Glo luminescence; series mostly up to 76.8 µM. An outline of the steps: as §1
Assay [18] in a line: A CellTox Green Cytotoxicity Assay to monitor cytotoxicity in HepG2 cells - 40 hour (AID 1224879). Note: nearly all actives have a fitted effect of over 40% in size. The note with it: CellTox Green fluorescence; series mostly up to 76.8 µM. In outline:
as §6

The nature of assay [19]: qHTS RealTime-Glo MT Cell Viability Assay in HEK293 cells - 0 hour (AID 1224880). Note: top concentration of the series differs between compounds; nearly all actives have a fitted effect of over 45% in size. The following applies: RealTime-Glo luminescence; series mostly up to 76.8 µM. An outline of the steps:
as §5

Assay [20] is described as follows: A CellTox Green Cytotoxicity Assay to monitor cytotoxicity in HepG2 cells - 24 hour (AID 1224878). Note: nearly all actives have a fitted effect of over 45% in size. The note with it: CellTox Green fluorescence; series mostly up to 76.8 µM. An outline of the steps:
as §6

Values joined by “and” are separate entries in the source; they are usually repeats but may differ in a detail not shown here. Equal values may be shown once. Unmarked numbers belong to inactive results. Inconclusive results are not listed. Active and inactive are the calls of the source. Unless noted, calls come from the whole dose curve; as a rule, active = well fitted curve in the direction sought with a large enough effect in the repeat runs; inconclusive = weak or mixed curves; inactive = no such curve, though single readings can be large; an effect the other way counts as inactive or inconclusive.
% is set by controls: 0 for no effect and ±100 for the full control effect.

As for `Clc1ccc(C(Cl)(Cl)Cl)cc1`, the Potency result in [1], in assay [2], in assay [4], in assay [5], in assay [7] and in assay [8] was “inactive” in each case. Besides, the Potency entry in assay [9], in assay [10], in assay [11], in assay [12], in assay [13] and in assay [15] was “inactive” throughout. Also, the Potency result in assay [16], in assay [17], in [18] and in [19] was “inactive” throughout. In addition, in [3], the result was inactive. Besides, the activity change, positive = activation in assay [6] (at 92.4 µM (top of the series)) is -5.48% and 0.497%. Also, the max response in assay [14] is -12.2% and -12.9%.

For the compound `Cn1c(-c2ccccc2)cc(-c2ccccc2)[n+]1C`, the Potency result in assay [1], in assay [2], in [4], in assay [7], in assay [9] and in assay [10] was “inactive” throughout. The Potency result in assay [11], in [13], in assay [15], in assay [16], in [17] and in assay [18] was “inactive” throughout. Further, the Potency result in [19] is “inactive”. For the same compound, the outcome in [3] was inactive. The Potency in [5] was 17.2 µM (active) and 21.7 µM (active); in [8], 8.69 µM (active) and 24.5 µM (active); in assay [14], 9.75 µM (active) and 21.9 µM (active). Moreover, the activity change, positive = activation in [6] (at 92.4 µM (top of the series)) is -54.1% and -52.6%.

Consider `O=P(OCCCl)(OCCCl)OCCCl`, for which the Potency result in assay [1], in assay [2], in [4], in [5], in [7] and in assay [8] was “inactive” throughout. Moreover, the Potency entry in assay [9], in assay [10], in assay [11], in [12], in [13] and in [15] was “inactive” in each case. Also, the Potency result in [16], in [17], in assay [20], in assay [18] and in assay [19] was “inactive” each time. Moreover, the result in [3] was inactive. In addition, the activity change, positive = activation in [6] (at 92.4 µM (top of the series)) was 1.87% and 3.07%. Moreover, the max response in assay [14] is -9.18% and -11.6%.

On to `N#Cc1nn(-c2c(Cl)cc(C(F)(F)F)cc2Cl)c(N)c1S(=O)C(F)(F)F` (centres undefined), for which the Potency entry in assay [1], in assay [2], in assay [7], in [9], in assay [10] and in assay [11] was “inactive” each time. Also, the Potency result in assay [15], in assay [16], in assay [17] and in [19] was “inactive” throughout. Further, the outcome in assay [3] was inactive. The Potency was 101 µM (active) in [4]; 5.48 µM (active) and 11.9 µM (active) in assay [5]; 22 µM (active) in assay [8]; 22 µM (active) and 21.3 µM (active) in assay [12]; 24.7 µM (active) in [14]. For the same compound, the activity change, positive = activation is -52.7% in assay [6] (at 42.5 µM (top of the series)) and -58.7% in assay [6] (at 92.4 µM (top of the series)).

In the case of `CN(C)P(=O)(N(C)C)N(C)C`, the Potency entry in assay [1], in [2], in assay [4], in assay [5], in assay [7] and in assay [8] was “inactive” throughout. Further, the Potency result in [9], in assay [10], in assay [11], in assay [12], in assay [13] and in [15] was “inactive” each time. The Potency entry in assay [16], in assay [17], in assay [18] and in assay [19] was “inactive” in each case. Besides, the outcome in assay [3] was inactive. The activity change, positive = activation in [6] (at 92.4 µM (top of the series)) was 5.26% and 10.2%. Moreover, in assay [14], the max response was 3.42% and 6.93%.

For the origin of these results see PubChem BioAssay (Tox21).
